Drawing on PMC7862700, “An all-to-all approach to the identification of sequence-specific readers for epigenetic DNA modifications on cytosine”, this text covers binding signal for one sequence.

Assay in all cases: DAPPL (digital affinity profiling via proximity ligation, sequencing); 10 mM Tris-HCl pH 7.5, 50 mM NaCl, 1 mM DTT, 4% glycerol, room temperature, 30 min; GST-TFs on glutathione beads, 16-mer random dsDNA library, 0.1% formaldehyde crosslink after washing; high values mean tight binding
Assay [1] addresses T1, FLI1 (Homo sapiens, UniProt Q01543 1-452).
T1 sequence: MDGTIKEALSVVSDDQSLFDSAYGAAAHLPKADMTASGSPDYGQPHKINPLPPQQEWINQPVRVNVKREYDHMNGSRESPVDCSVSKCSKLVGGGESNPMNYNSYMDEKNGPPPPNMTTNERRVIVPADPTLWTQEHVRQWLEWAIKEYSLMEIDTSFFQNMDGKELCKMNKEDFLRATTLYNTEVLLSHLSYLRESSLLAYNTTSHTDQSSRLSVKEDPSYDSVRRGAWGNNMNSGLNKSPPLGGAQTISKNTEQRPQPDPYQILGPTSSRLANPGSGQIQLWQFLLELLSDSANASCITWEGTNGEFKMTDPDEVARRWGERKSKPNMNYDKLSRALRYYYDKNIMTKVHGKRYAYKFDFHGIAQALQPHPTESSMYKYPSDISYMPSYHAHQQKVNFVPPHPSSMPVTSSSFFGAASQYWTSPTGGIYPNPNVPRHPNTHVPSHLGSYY
As to conditions: protein: recombinant; tags: N-terminal GST; dsDNA, one strand shown. The gist of the method: (§1)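 Beads coated with glutathione captured GST-fused human transcription factors that had been expressed in yeast, and the factors were then given DNA barcodes and pooled with a tag-only sample. The pools were incubated with 200 nmole of a random double-stranded 16-mer DNA library in Tris/NaCl/DTT/glycerol buffer for 30 min at room temperature, washed, crosslinked with 0.1% formaldehyde and proximity-ligated with BsaI/T4 ligase at 37 °C for 1 h. PCR amplification and Illumina NextSeq500 sequencing came last. Binding signal is each hexamer's read frequency for a factor divided by its frequency for the tag-only sample.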

Assay [2] addresses T2, ELK1 (Homo sapiens, UniProt P19419 1-428).
T2 sequence: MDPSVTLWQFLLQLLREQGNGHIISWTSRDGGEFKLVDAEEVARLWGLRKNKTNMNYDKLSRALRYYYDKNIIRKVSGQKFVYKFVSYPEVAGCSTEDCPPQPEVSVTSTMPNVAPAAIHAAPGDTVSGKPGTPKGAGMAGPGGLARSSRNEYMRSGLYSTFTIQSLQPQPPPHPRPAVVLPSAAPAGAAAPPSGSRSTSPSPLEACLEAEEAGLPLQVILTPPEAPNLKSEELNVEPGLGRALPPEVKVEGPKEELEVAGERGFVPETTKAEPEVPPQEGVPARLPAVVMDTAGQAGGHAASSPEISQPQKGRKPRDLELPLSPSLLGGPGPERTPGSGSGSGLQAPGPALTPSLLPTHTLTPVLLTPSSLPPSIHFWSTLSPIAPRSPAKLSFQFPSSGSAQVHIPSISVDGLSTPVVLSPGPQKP
As to conditions: protein: recombinant; tags: N-terminal GST; dsDNA, one strand shown. The gist of the method:
as §1

Assay [3] deals with T3, ERG (Homo sapiens, UniProt P11308 1-479).
T3 sequence: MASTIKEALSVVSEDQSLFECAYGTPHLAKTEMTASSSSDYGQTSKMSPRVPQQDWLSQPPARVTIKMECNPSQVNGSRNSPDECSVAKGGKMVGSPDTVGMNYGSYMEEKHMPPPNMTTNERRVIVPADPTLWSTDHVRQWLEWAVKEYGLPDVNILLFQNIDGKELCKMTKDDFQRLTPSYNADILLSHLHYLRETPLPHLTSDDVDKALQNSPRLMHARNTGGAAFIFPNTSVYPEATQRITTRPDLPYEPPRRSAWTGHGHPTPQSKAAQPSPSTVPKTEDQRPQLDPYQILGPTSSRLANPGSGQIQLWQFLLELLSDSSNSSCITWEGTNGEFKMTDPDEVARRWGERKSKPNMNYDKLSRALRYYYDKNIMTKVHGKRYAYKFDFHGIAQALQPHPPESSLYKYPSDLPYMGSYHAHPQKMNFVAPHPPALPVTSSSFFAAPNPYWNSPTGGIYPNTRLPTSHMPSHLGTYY
As to conditions: protein: recombinant; tags: N-terminal GST; dsDNA, one strand shown. The gist of the method: as §1

In assay [4] the target is ELF1 (Homo sapiens, UniProt P32519 1-619). As to conditions: protein: recombinant; tags: N-terminal GST; dsDNA, one strand shown. The gist of the method: as §1
In assay [5] the target is T4, EHF (Homo sapiens, UniProt Q9NZC4 1-300).
T4 sequence: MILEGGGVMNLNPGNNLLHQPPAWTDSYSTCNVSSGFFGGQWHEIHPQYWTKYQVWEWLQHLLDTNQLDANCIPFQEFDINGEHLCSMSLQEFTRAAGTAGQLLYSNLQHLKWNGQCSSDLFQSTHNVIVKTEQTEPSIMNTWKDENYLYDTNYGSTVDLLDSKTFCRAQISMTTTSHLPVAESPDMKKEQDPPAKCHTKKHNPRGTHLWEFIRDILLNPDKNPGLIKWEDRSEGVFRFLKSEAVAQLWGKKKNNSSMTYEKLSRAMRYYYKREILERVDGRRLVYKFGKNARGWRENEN
As to conditions: protein: recombinant; tags: N-terminal GST; dsDNA, one strand shown. The gist of the method:
as §1

Assay [6] has as its target SPI1 (Homo sapiens, UniProt P17947 1-270). As to conditions: protein: recombinant; tags: N-terminal GST; dsDNA, one strand shown. The gist of the method:
as §1

Assay [7] has as its target SPIB (Homo sapiens, UniProt Q01892 1-262). As to conditions: protein: recombinant; tags: N-terminal GST; dsDNA, one strand shown. The gist of the method:
as §1

The target of assay [8] is T5, ELK3 (Homo sapiens, UniProt P41970 1-407).
T5 sequence: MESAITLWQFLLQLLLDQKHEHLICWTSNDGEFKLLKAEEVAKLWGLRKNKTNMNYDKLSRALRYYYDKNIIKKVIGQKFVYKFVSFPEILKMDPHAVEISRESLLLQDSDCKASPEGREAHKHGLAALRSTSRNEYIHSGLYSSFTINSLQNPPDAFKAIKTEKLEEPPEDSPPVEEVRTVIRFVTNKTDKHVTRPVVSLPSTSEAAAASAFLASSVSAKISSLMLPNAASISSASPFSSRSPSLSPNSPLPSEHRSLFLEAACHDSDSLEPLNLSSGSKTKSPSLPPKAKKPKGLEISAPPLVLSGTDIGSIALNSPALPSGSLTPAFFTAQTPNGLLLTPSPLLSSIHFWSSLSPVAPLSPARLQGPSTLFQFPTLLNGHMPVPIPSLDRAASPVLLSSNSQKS
As to conditions: protein: recombinant; tags: N-terminal GST; dsDNA, one strand shown. The gist of the method: as §1

Assay [9] has as its target T6, FEV (Homo sapiens, UniProt Q99581 1-238).
T6 sequence: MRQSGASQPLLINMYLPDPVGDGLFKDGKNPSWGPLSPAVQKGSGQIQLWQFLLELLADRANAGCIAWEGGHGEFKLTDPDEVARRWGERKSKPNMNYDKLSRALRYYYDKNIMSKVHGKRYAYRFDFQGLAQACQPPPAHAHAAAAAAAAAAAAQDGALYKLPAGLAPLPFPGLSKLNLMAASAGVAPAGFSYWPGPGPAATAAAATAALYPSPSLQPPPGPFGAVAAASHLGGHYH
As to conditions: protein: recombinant; tags: N-terminal GST; dsDNA, one strand shown. The gist of the method:
as §1

For assay [10], the target named is ETV5 (Homo sapiens, UniProt P41161 1-510). As to conditions: protein: recombinant; tags: N-terminal GST; dsDNA, one strand shown. The gist of the method:
as §1

Assay [11] concerns the target HSF1 (Homo sapiens, UniProt Q00613 1-529). As to conditions: protein: recombinant; tags: N-terminal GST; chain copies: 3; dsDNA, one strand shown. The gist of the method:
as §1

The target in assay [12] is T7, SPIC (Homo sapiens, UniProt Q8N5J4 1-248).
T7 sequence: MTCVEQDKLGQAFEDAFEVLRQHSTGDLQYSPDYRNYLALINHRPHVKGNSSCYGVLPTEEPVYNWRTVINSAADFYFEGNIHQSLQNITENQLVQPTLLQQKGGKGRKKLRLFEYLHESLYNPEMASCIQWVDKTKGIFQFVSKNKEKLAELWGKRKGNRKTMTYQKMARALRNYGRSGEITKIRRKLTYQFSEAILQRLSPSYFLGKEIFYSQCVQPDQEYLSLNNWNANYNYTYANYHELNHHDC
As to conditions: protein: recombinant; tags: N-terminal GST; dsDNA, one strand shown. The gist of the method: as §1

Assay [13] concerns the target ELF4 (Homo sapiens, UniProt Q99607 1-663). As to conditions: protein: recombinant; tags: N-terminal GST; dsDNA, one strand shown. The gist of the method: as §1
Assay [14] addresses T8, ETV2 (Homo sapiens, UniProt O00321 1-342).
T8 sequence: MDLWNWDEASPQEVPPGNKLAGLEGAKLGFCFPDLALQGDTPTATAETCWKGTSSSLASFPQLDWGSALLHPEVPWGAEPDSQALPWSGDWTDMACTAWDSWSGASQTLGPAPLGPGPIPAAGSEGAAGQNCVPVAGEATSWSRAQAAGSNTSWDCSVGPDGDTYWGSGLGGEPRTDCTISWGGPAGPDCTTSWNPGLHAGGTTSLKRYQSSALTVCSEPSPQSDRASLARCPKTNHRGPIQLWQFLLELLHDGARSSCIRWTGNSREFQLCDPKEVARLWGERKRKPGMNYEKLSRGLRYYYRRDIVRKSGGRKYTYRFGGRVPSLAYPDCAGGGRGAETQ
As to conditions: protein: recombinant; tags: N-terminal GST; dsDNA, one strand shown. The gist of the method:
as §1

The target of assay [15] is CRX (Homo sapiens, UniProt O43186 1-299). As to conditions: protein: recombinant; tags: N-terminal GST; dsDNA, one strand shown. The gist of the method:
as §1

The target in assay [16] is ETV1 (Homo sapiens, UniProt P50549 1-477). As to conditions: protein: recombinant; tags: N-terminal GST; dsDNA, one strand shown. The gist of the method:
as §1

Chain of ELF1 (P32519 whole entry): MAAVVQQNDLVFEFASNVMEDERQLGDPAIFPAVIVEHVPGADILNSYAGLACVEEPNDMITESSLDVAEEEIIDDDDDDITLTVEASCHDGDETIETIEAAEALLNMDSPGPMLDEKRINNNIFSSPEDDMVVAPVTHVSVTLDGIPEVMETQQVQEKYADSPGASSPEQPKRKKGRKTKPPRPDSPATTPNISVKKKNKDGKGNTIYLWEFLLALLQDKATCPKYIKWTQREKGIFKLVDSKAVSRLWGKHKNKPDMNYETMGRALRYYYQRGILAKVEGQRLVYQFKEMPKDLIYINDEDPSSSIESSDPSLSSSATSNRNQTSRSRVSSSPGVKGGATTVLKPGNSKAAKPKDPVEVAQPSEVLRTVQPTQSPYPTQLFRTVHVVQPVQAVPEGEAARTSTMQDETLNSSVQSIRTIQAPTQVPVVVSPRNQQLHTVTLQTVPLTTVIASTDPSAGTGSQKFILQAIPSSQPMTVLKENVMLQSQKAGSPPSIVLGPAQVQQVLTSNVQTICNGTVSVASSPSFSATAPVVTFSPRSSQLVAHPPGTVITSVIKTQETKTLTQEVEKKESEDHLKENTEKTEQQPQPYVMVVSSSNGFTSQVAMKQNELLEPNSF
Chain of CRX (O43186 whole entry): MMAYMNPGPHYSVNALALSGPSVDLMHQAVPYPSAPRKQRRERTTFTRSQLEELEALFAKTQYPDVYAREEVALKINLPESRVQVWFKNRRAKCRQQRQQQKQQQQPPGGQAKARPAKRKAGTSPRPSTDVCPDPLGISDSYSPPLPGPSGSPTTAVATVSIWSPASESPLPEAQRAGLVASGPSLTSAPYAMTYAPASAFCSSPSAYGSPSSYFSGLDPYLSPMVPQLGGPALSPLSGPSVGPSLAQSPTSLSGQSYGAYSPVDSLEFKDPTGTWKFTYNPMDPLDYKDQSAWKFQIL
Chain of ETV5 (P41161 whole entry): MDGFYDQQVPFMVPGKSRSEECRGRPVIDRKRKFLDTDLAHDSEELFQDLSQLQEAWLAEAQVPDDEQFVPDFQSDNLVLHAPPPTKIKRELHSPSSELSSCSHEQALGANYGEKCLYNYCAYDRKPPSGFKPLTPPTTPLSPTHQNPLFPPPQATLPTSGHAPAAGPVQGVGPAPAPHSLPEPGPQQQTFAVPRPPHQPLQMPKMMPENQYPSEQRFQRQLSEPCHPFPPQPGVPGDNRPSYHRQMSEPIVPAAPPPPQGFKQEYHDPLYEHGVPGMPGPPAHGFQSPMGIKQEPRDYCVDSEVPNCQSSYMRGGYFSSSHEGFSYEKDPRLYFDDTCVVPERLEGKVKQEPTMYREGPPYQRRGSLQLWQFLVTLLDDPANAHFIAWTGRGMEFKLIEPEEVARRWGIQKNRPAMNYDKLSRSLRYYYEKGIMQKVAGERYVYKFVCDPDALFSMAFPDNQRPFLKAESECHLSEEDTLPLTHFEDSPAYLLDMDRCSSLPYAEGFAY
Chain of ELF4 (Q99607 whole entry): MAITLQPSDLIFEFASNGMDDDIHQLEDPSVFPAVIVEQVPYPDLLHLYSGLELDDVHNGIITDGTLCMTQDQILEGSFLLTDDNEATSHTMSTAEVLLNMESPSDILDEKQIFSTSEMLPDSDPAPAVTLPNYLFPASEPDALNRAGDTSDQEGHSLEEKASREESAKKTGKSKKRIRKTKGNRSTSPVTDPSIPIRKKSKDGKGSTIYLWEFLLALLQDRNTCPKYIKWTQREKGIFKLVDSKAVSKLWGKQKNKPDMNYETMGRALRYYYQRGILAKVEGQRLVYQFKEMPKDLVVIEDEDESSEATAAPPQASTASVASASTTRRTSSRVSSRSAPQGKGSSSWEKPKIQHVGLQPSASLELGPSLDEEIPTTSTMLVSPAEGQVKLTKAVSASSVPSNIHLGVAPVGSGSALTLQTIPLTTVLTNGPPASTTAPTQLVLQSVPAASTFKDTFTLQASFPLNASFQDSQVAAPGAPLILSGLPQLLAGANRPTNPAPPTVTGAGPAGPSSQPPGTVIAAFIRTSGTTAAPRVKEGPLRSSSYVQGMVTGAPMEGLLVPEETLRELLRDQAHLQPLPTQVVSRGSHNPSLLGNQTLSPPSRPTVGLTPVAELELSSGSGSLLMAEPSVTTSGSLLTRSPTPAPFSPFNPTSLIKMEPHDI
Chain of SPIB (Q01892 whole entry): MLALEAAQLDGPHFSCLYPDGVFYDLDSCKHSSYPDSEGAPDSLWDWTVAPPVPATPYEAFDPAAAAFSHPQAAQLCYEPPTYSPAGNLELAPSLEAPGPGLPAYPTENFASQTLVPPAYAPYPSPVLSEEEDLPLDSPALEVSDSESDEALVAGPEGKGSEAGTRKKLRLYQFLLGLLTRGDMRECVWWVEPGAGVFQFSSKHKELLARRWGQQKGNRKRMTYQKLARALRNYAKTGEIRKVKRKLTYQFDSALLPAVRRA
Chain of ETV1 (P50549 whole entry): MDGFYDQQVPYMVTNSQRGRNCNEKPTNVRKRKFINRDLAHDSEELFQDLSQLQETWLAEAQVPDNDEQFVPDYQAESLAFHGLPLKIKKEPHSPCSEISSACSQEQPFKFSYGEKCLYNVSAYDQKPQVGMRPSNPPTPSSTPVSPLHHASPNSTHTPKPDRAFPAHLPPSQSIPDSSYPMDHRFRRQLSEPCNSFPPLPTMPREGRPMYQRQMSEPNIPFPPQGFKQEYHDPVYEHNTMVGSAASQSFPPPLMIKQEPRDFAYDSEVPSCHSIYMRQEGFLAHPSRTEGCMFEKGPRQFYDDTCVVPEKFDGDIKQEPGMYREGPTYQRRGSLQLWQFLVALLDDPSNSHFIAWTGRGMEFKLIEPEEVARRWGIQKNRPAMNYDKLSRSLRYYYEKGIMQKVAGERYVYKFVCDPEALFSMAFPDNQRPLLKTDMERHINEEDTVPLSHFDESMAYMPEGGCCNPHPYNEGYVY
Chain of HSF1 (Q00613 whole entry): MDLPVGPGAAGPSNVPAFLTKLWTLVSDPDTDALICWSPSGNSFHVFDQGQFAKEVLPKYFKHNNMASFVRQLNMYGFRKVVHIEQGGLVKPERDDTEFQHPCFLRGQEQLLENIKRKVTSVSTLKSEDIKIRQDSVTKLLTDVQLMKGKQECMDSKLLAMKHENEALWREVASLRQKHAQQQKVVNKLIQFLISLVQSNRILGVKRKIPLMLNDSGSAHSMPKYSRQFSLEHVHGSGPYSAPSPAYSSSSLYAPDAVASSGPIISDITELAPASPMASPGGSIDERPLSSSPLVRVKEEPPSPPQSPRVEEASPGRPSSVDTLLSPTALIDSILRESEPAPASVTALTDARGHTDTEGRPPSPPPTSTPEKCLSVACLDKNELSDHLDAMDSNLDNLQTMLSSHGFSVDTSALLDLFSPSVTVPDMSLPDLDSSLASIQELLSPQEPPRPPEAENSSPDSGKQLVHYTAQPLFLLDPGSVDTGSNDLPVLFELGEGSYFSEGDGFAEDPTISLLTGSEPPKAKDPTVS

Take AGATGA: the binding signal is 1.06 fold enrichment (6-mer frequency, TF over GST control) in assay [1]; 1.13 fold enrichment (6-mer frequency, TF over GST control) in assay [2]; 1.11 fold enrichment (6-mer frequency, TF over GST control) in [3]; 1.14 fold enrichment (6-mer frequency, TF over GST control) in assay [4]; 1.06 fold enrichment (6-mer frequency, TF over GST control) in [5]; 1.07 fold enrichment (6-mer frequency, TF over GST control) in assay [6]. Further, the binding signal is 1.03 fold enrichment (6-mer frequency, TF over GST control) in assay [7]; 1.14 fold enrichment (6-mer frequency, TF over GST control) in [8]; 1.01 fold enrichment (6-mer frequency, TF over GST control) in [9]; 1.11 fold enrichment (6-mer frequency, TF over GST control) in [10]; 1.24 fold enrichment (6-mer frequency, TF over GST control) in assay [11]; 1.14 fold enrichment (6-mer frequency, TF over GST control) in assay [12]. The binding signal in assay [13] was 1.12 fold enrichment (6-mer frequency, TF over GST control); in [14], 1.17 fold enrichment (6-mer frequency, TF over GST control); in assay [15], 1.21 fold enrichment (6-mer frequency, TF over GST control); in assay [16], 1.1 fold enrichment (6-mer frequency, TF over GST control).
